This passage reports Potency, activation and outcome results from PubChem BioAssay (Tox21).

“And” between values parts separate entries of the source, which are not always exact repeats. Equal values may be shown once. Results filed as inconclusive are left out. A number with no mark means an inactive call. The source made the active and inactive calls. Unless noted, calls come from the whole dose curve; as a rule, active = well fitted curve in the direction sought with a large enough effect in the repeat runs; inconclusive = weak or mixed curves; inactive = no such curve, though single readings can be large; an effect the other way counts as inactive or inconclusive.

The nature of assay [1]: qHTS assay to identify small molecule antagonists of the glucocorticoid receptor (GR) signaling pathway - cell viability counter screen (AID 720693). Note: nearly all actives have a fitted effect of over 55% in size.
Assay [2] in a line: qHTS assay for identifying genotoxic compounds that show differential cytotoxicity against isogenic chicken DT40 cell lines with known DNA damage response pathways - wild type cell line (AID 743012). Note: nearly all actives have a fitted effect of over 60% in size. The method in brief:
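Cells (DT40 wild type, 300/well) are treated with DMSO-dissolved compounds after a ~0.5 h pre-incubation and kept 40 h at 37 C/5% CO2. Viability is then measured by CellTiter-Glo luminescence following 30 min at room temperature.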
Background: qHTS replaces the single test concentration by a dilution series.

Assay [3] in a line: qHTS assay for identifying genotoxic compounds that show differential cytotoxicity against isogenic chicken DT40 cell lines with known DNA damage response pathways - Rev3 mutant cell line (AID 743014). Note: nearly all actives have a fitted effect of over 55% in size.
The nature of assay [4]: qHTS assay for identifying genotoxic compounds that show differential cytotoxicity against isogenic chicken DT40 cell lines with known DNA damage response pathways - Rad54/Ku70 mutant cell line (AID 743015). Note: nearly all actives have a fitted effect of over 60% in size.
Assay [5] is described as follows: qHTS assay to identify small molecule antagonists of the androgen receptor (AR) signaling pathway - cell viability counter screen (AID 743033; note: nearly all actives have a fitted effect of over 45% in size).
Assay [6] can be described thus: qHTS assay to identify small molecule antagonists of the androgen receptor (AR) signaling pathway using the MDA cell line - cell viability counter screen (AID 743041; note: nearly all actives have a fitted effect of over 45% in size). An outline of the steps: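 MDA-kb2 AR-luc cells (MMTV-luciferase, AR/GR responsive) treated with compounds plus R1881 agonist for 16 h at 37C. CellTiter-Fluor added at 15.5 h; fluorescence read after 30 min in the same wells.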

The nature of assay [7]: qHTS assay to identify small molecule antagonists of the thyroid receptor (TR) signaling pathway - cell viability counter screen (AID 743064). Note: nearly all actives have a fitted effect of over 50% in size. An outline of the steps:
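In-well cytotoxicity read by CellTiter-Fluor (30 min, 37 C) following 23.5 h exposure of GH3 cells bearing a TRE-luciferase sensor. Compounds were added alongside 1 nM (final) T3 to drive TR transactivation.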

Assay [8] in a line: qHTS assay to identify small molecule antagonists of the thyroid receptor (TR) signaling pathway (AID 743065). Note: nearly all actives have a fitted effect of over 55% in size. The method in brief:
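GH3.TRE-Luc rat pituitary cells (two TREs driving luciferase) were dosed with compound, then stimulated with 1 nM T3 (final) for 23.5 h at 37 C. ONE-Glo luminescence was the read-out, with CellTiter-Fluor fluorescence as the cytotoxicity counter-screen.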

Assay [9] relates to thyroid hormone receptor (rat, GH3 cells). Kind of assay: qHTS assay to identify small molecule agonists of the thyroid receptor (TR) signaling pathway (AID 743066; calls by dose curve; note: potency is the fitted concentration of half-maximal effect).
A short description of assay [10]: qHTS assay to identify small molecule antagonists of the estrogen receptor alpha (ER-alpha) signaling pathway - cell viability counter screen (AID 743074; calls by dose curve;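 note: HEK293 cells carrying ER-alpha-UAS-bla reporter stimulated with 17beta-estradiol; nearly all actives have a fitted effect of over 45% in size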).
For assay [11], the target named is Estrogen receptor (Homo sapiens) (UniProt P03372). Put plainly: qHTS assay to identify small molecule agonists of the estrogen receptor alpha (ER-alpha) signaling pathway (AID 743075; calls by dose curve).
Estrogen receptor (Homo sapiens), sequence (P03372 whole entry, looked up): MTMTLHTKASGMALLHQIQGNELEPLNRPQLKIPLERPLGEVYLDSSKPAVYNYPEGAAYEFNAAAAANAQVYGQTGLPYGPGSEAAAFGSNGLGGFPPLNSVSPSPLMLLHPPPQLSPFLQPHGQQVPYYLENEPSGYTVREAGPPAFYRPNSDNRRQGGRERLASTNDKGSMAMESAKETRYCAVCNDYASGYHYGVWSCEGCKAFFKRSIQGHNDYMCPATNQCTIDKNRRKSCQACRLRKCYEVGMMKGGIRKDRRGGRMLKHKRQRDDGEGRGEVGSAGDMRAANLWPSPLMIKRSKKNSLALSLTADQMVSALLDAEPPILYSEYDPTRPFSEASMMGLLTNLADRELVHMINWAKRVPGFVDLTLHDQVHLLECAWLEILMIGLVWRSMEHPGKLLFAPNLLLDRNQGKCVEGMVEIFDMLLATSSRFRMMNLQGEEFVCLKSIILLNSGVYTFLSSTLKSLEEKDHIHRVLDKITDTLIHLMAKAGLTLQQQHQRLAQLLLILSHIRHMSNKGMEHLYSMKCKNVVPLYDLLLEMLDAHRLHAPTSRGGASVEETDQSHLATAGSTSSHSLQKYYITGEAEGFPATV
For assay [12] the target is unchanged. Put plainly: qHTS assay to identify small molecule agonists of the estrogen receptor alpha (ER-alpha) signaling pathway using the BG1 cell line (AID 743079). Note: nearly all actives have a fitted effect of over 20% in size. As to conditions: BG1Luc4E2 cells, ERE-luciferase agonist, 22 h.
A short description of assay [13]: qHTS assay to identify small molecule antagonists of the estrogen receptor alpha (ER-alpha) signaling pathway using the BG1 cell line (AID 743080; calls by dose curve;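 note: BG1 cells stimulated with 17beta-estradiol alongside compound; nearly all actives have a fitted effect of over 25% in size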). The method in brief:
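Luminescence from a 4×ERE-luciferase reporter in BG1-Luc-4E2 cells served as read-out. Cells, pre-cultured 5 days in stripped-serum phenol-red-free medium, were exposed to compound with 17beta-estradiol co-stimulation for 21.5 h at 37 C.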

A short description of assay [14]: qHTS assay to identify small molecule antagonists of the estrogen receptor alpha (ER-alpha) signaling pathway using the BG1 cell line - cell viability counter screen (AID 743081).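 Note: compound given together with 17beta-estradiol as the ER stimulus; nearly all actives have a fitted effect of over 45% in size.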
Assay [15] concerns the target Aromatase (Homo sapiens) (UniProt P11511). Kind of assay: qHTS assay to identify aromatase inhibitors (AID 743083). Note: nearly all actives have a fitted effect of over 55% in size.
A short description of assay [16]: qHTS assay to identify aromatase inhibitors - cell viability counter screen (AID 743084).
Assay [17] has as its target Androgen receptor (Homo sapiens) (UniProt P10275). Kind of assay: qHTS assay to identify small molecule antagonists of the androgen receptor (AR) signaling pathway (AID 743035; active = well fitted inhibition curve with a large enough effect in the signal ratio in the repeat runs, not every such curve was filed as active; the % refers to the signal ratio). The method in brief:
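Antagonism is scored as loss of R1881-driven beta-lactamase reporter expression in HEK293 cells carrying the reporter under a UAS element, after 16 h co-treatment at 37C and a 2 h room-temperature FRET substrate read.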

Assay [18] shares this target. Kind of assay: qHTS assay to identify small molecule agonists of the androgen receptor (AR) signaling pathway (AID 743036; active = well fitted activation curve with a large enough effect in the signal ratio in the repeat runs, with a control signal flat, not every such curve was filed as active; the % refers to the signal ratio). The method in brief: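 Activation was read as beta-lactamase FRET signal from LiveBLAzer B/G substrate, added for 2 h at room temperature. Before that, GeneBLAzer AR-UAS-bla GripTite (HEK293) cells had 16 h compound exposure at 37C.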
Assay [19] shares this target. Put plainly: qHTS assay to identify small molecule antagonists of the androgen receptor (AR) signaling pathway using the MDA cell line (AID 743042; note: nearly all actives have a fitted effect of over 55% in size). The method in brief:
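MDA-kb2 breast carcinoma cells carrying MMTV-luciferase (AR/GR responsive) were co-treated with compounds and the agonist R1881 for 16 h at 37C. Inhibition read as ONE-Glo luminescence; CellTiter-Fluor fluorescence measured in parallel for cytotoxicity.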

Assay [20] deals with Estrogen receptor (Homo sapiens) (UniProt P03372). Kind of assay: qHTS assay to identify small molecule antagonists of the estrogen receptor alpha (ER-alpha) signaling pathway (AID 743069; active = well fitted curve in the direction sought with a large enough effect in the signal ratio in the repeat runs, not every such curve was filed as active; the % refers to the signal ratio). The method in brief:
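HEK293 ER-alpha-UAS-bla GripTite cells, held overnight in 2% charcoal-stripped FBS, 5,000 cells/well, preincubated 4 h, then compound plus 17beta-estradiol for 18 h at 37C. Beta-lactamase read by LiveBLAzer B/G FRET substrate, 2 h at room temperature.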
% is set by controls: 0 for no effect and ±100 for the full control effect.

Androgen receptor (Homo sapiens), sequence (P10275 whole entry, looked up): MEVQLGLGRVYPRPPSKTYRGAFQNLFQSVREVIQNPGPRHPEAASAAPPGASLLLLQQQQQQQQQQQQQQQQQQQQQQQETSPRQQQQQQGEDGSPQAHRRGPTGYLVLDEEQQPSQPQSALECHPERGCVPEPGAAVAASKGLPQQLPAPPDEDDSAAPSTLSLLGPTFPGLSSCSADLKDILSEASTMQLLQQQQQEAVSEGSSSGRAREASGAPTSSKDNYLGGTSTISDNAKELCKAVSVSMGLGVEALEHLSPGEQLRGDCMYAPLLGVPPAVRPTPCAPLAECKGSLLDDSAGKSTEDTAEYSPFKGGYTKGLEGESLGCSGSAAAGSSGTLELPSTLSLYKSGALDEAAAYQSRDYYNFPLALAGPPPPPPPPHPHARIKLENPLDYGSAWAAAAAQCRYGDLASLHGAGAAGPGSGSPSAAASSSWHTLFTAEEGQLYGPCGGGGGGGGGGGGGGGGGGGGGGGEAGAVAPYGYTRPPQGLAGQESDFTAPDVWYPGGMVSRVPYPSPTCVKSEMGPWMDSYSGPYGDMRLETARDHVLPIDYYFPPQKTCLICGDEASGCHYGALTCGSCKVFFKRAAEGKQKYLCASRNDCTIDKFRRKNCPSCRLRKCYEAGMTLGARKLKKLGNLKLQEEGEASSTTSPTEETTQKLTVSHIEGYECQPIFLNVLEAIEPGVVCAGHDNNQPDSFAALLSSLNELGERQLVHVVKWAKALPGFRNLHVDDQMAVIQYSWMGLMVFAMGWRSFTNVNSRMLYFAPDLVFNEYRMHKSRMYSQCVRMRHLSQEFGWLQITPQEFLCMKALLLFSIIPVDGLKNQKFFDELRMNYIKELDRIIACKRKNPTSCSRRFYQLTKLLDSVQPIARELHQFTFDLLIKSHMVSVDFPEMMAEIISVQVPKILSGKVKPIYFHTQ
Aromatase (Homo sapiens), sequence (P11511 whole entry, looked up): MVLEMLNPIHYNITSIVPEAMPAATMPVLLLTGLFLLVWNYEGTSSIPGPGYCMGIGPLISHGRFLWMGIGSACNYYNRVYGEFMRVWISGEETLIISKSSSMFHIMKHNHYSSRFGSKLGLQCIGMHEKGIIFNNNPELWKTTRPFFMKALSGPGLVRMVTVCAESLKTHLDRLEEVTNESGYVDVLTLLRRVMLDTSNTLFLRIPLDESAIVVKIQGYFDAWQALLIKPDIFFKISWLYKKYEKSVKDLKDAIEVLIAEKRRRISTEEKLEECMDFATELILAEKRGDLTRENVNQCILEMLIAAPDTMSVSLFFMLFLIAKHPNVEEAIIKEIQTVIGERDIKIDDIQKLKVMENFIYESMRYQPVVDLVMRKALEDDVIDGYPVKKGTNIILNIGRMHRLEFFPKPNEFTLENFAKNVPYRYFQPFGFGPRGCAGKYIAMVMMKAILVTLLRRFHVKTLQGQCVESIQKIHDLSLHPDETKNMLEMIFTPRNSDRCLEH

With `N[C@@H](Cc1ccc(Oc2cc(I)c(O)c(I)c2)c(I)c1)C(=O)O`, the Potency entry in assay [1], in [2], in [3], in assay [4], in assay [5] and in [6] was “inactive” throughout. In addition, the Potency result in [7], in assay [8], in assay [10], in assay [11], in assay [13] and in assay [14] was “inactive” each time. For the same compound, the Potency result in assay [15] and in assay [16] was “inactive” in each case. For the same compound, in assay [9], the Potency was 168 nM (active). For the same compound, in [12] (at 70.3 µM (top of the series)), the activation was -1.5%.

On to `COP(=O)(O)OC`, for which the Potency result in [1], in assay [2], in [3], in assay [4], in assay [5] and in [17] was “inactive” each time. Further, the Potency entry in assay [6], in assay [19], in [7], in [8], in [9] and in assay [20] was “inactive” each time. For the same compound, the Potency entry in [10], in [11], in assay [13], in [14], in assay [15] and in assay [16] was “inactive” in each case. Also, the compound was called inactive in assay [18]. Besides, in assay [12] (at 95 µM (top of the series)), the activation is -8.98%.

Consider `C=CC(=O)OCCN(C)C`, for which the Potency result in assay [1], in [2], in [3], in [4], in assay [5] and in [6] was “inactive” throughout. Also, the Potency entry in assay [7], in [9], in [10], in [14], in assay [15] and in [16] was “inactive” in each case.

Consider `O=C(Cl)c1ccccc1`, for which the Potency result in assay [1], in [2], in assay [3], in assay [4], in [5] and in assay [6] was “inactive” in each case. Further, the Potency entry in assay [7], in [8], in assay [9], in assay [20], in assay [10] and in assay [11] was “inactive” each time. Besides, the Potency entry in assay [13], in [14], in [15] and in [16] was “inactive” in each case. The activation in [12] (at 95 µM (top of the series)) is 1.6%.

Regarding `ClCCCCl`, the Potency result in assay [1], in assay [2], in assay [3], in [4], in assay [5] and in [6] was “inactive” each time. Besides, the Potency entry in [7], in assay [8], in [9], in assay [10], in assay [14] and in [15] was “inactive” in each case. The Potency result in assay [16] was “inactive”.

As to `ClCC1CO1` (configuration not stated), the Potency result in [1], in [2], in [3], in assay [4], in assay [5] and in assay [6] was “inactive” throughout. The Potency result in [7], in assay [9], in assay [20], in assay [10], in [11] and in assay [13] was “inactive” each time. Also, the Potency result in [14], in [15] and in assay [16] was “inactive” in each case. For the same compound, the activation in assay [12] (at 70.3 µM (top of the series)) was -1.3% and 13.9%.

Consider `O=P(O)(O)CN(CP(=O)(O)O)CP(=O)(O)O`, for which the Potency result in [1], in [2], in assay [3], in assay [4], in assay [5] and in [6] was “inactive” in each case. Moreover, the Potency entry in assay [7], in [8], in [9], in [20], in [10] and in assay [11] was “inactive” throughout. Moreover, the Potency result in assay [13], in assay [14], in assay [15] and in assay [16] was “inactive” each time. In addition, the activation in [12] (at 32.5 µM (top of the series)) is 11.2%.

Regarding `NNC(N)=O`, the Potency result in assay [1], in [2], in assay [3], in [4], in [5] and in [6] was “inactive” in each case. The Potency entry in [7], in assay [8], in assay [9], in assay [10], in assay [11] and in [13] was “inactive” each time. The Potency entry in assay [14], in [15] and in assay [16] was “inactive” in each case. Besides, in assay [12] (at 95 µM (top of the series)), the activation was -3.44%.
